For 57 compounds, inhibition results are on record in PubChem BioAssay AID651661 (Broad Institute, 2012).

Each structure is given as a SMILES string. The whole screen tested about 350,000 compounds, of which about 2,300 (0.66%) were called active. The full list was thinned out, with actives kept by preference. Unmarked numbers belong to inactive results.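 The calls were made as follows: active = mean inhibition of at least 50% after viability correction, with every replicate also passing that limit; inconclusive = mean reaches 50% but only one of two replicates passes; inactive = the rest.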

The assay in a line: blockers of EWS/Fli transcriptional output – A673 cells, NR0B1 luciferase, luminescence, MLPCN library, primary screen (AID 651661).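 Also: firefly luciferase signal divided by Alamar Blue viability fluorescence both relative to DMSO.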 As to conditions: A673 NR0B1-luciferase reporter, viability-normalised; at 12.6 µM; active compounds read high. For orientation: In a reporter assay the amount or activity of a reporter protein is the signal.
By inhibition is commonly meant the relative decrease from the control value, in per cent. As for `O=C(Nc1ccc(F)cc1)c1ccc(S(=O)(=O)NCc2cccnc2)cc1`, the inhibition is 14.9%.
The result for `COc1ccc(/C=C2\SC(=S)N(CCC(=O)N3CCOCC3)C2=O)cc1OC` reads 0.114%.
The result for `CC(C)(C)c1ccc(Oc2ccc(N)cc2)cc1` reads 65.3% (active); that for `CC(=O)Nc1ccc(S(=O)(=O)Nc2ccc(-c3ccc4nnc(C)n4n3)cc2)cc1`, 18.6%; that for `CCCNC(=O)N1CC2(C1)[C@@H](c1ccccc1)[C@@H](CO)N2C(=O)CC1CC1`, 2.39%.
The result for `CNC(=O)C[C@@H]1CC[C@H]2[C@@H](COc3ccc(NC(=O)NCc4ccccc4)cc3C(=O)N2C)O1` reads -5.62%; that for `O=C(C[C@@H]1C[C@@H]2c3cc(NS(=O)(=O)c4ccc(F)cc4)ccc3O[C@@H]2[C@@H](CO)O1)N1CCOCC1`, -1.95%; that for `CCCn1nc(C(=O)Nc2ccc3nc(C)sc3c2)c2ccccc2c1=O`, -12%.
For `OCCN1CCN(C(=S)c2ccc(-c3ccccc3)cc2)CC1`, the inhibition was 69% (active).
Regarding `C[C@H]1CN([C@@H](C)CO)C(=O)c2cccc(NS(=O)(=O)c3ccc(F)cc3)c2O[C@@H]1CN(C)C`, the inhibition was 1.9%.
Next, `CCc1nc2ccccc2c(C(=O)NCc2ccc(OC)cc2)c1C`: 22.9%.
The result for `CCC(=O)Nc1ccc2c(c1)C(=O)N(C)[C@H]1CC[C@H](CC(=O)NC3Cc4ccccc4C3)O[C@H]1CO2` reads 4.71%; that for `CO[C@H]1CN(C)C(=O)c2ccc(NS(=O)(=O)c3ccccc3)cc2OC[C@H](C)N(Cc2nccs2)C[C@@H]1C`, 3.5%.
Regarding `COc1cccc(OC)c1C(=O)NC(=S)Nc1ccc(N2CCOCC2)c(Cl)c1`, the inhibition was -7.45%.
The result for `COc1ccc(-c2nc3c(s2)CCc2onc(-c4ccc(OC)cc4)c2-3)cc1` reads 65.6% (active); that for `Cc1nnc(NC(=O)C(c2ccccc2)c2ccccc2)s1`, 11.8%.
Next, `Cc1ccc(S(=O)(=O)Nc2ccc3c(c2)C(=O)N([C@H](C)CO)C[C@H](C)[C@H](CN(C)Cc2ccc(C(=O)Nc4ccccc4N)cc2)OCCCC[C@@H](C)O3)cc1`: 8.6%; `Clc1ccc(Nc2ccc3ccccc3n2)cc1`: -53.3%.
The result for `CNC[C@H]1OCCCC[C@@H](C)Oc2ccc(NC(=O)c3ccncc3)cc2C(=O)N([C@H](C)CO)C[C@H]1C` reads 0.415%; that for `O=C(C[C@@H]1CC[C@H]2[C@@H](COC[C@H](O)CN2Cc2ccc(F)cc2)O1)N1CCc2ccccc2C1`, 2.81%; that for `CCNC(=O)Nc1ccc2c(c1)C(=O)N(C)[C@@H]1CC[C@@H](CC(=O)NC3CCCCC3)O[C@H]1CO2`, 6.61%.
`O=C1/C(=C/c2ccc(F)cc2)SC(=S)N1CCCC(=O)N1CCCCC1CCO` (configuration not stated): the inhibition was -2.88%.
Next, `CC=Cc1ccc2n(c1=O)C[C@@H]1[C@@H](CO)[C@H](C(=O)N(C)C)N(CC3CCOCC3)[C@H]21` (mixture of isomers): -1.84%; `COC(=O)C[C@H]1CC[C@H]2[C@@H](COc3ccc(NC(=O)Nc4cccc(F)c4)cc3C(=O)N2C)O1`: -0.36%.
Next, `C[C@@H]1CN([C@@H](C)CO)S(=O)(=O)c2ccc(C#Cc3ccccc3)cc2O[C@@H]1CN(C)C(=O)Nc1ccccc1`: 11%; `C[C@H]1CN([C@@H](C)CO)C(=O)c2cccc(NC(=O)Nc3ccc(C(F)(F)F)cc3)c2O[C@H]1CN(C)C(=O)NC1CCCCC1`: 56.1% (active); `O=C(c1ccccc1)N1CC(=O)N2[C@@H](CO)[C@H](c3ccc(C#CC4CC4)cc3)[C@@H]2C1`: -6.36%.
The result for `Cc1cc(=O)c2ccc(NC(=O)c3ccccc3)cc2[nH]1` reads 9.56%; that for `C[C@H]1CN([C@@H](C)CO)C(=O)Cc2cc(NC(=O)CCCN(C)C)ccc2O[C@@H]1CN(C)Cc1ccc(-c2ccccc2)cc1`, -8.76%; that for `CCOC(=O)c1c(C)[nH]c(C(=O)OCC(=O)c2ccc(OC)cc2OC)c1C`, -15.3%.
For `Cc1noc(C)c1NC(=O)Nc1ccc2c(c1)CC(=O)N([C@H](C)CO)C[C@@H](C)[C@@H](CN(C)Cc1ccncc1)O2`, the inhibition was -1.93%.
The result for `CCN(CC)CCCNC(=O)c1cc2c(=O)[nH]c3ccc(C)cc3c2s1` reads 7.57%; that for `COc1ccc(CN(C)C[C@@H]2OCCCC[C@H](C)Oc3ccc(NC(=O)c4ccccc4)cc3C(=O)N([C@H](C)CO)C[C@H]2C)cc1`, 4.63%; that for `Cc1ccc(C)c(S(=O)(=O)N2CCN(c3ncnc4sccc34)CC2)c1`, 51.5% (active).
The result for `O=C([C@H]1[C@H](CO)[C@H]2Cn3c(cccc3=O)[C@@H]1N2Cc1cocn1)N1CCCCC1` reads -0.44%; that for `CCCC(=O)Nc1nc2ccc(NC(=O)c3c(F)c(F)c(OC)c(F)c3F)cc2s1`, 57.7% (active); that for `Cc1ccc(-c2nn(-c3ccccc3)cc2/C=C2\SC(=S)N(CCCCCC(=O)O)C2=O)o1`, -10.8%.
In the case of `O=C1/C(=C\c2ccc([N+](=O)[O-])cc2)CS(=O)(=O)C/C1=C/c1ccc([N+](=O)[O-])cc1`, the inhibition is 74.9% (active).
The result for `COc1cccc(-c2cnc3c(NC(C)=O)cc(-c4cc(F)ccc4OC)cn23)c1` reads 41.5%; that for `Cn1cnc(S(=O)(=O)N[C@H]2C=C[C@H](CC(=O)NCC3CCCCC3)O[C@@H]2CO)c1`, -0.245%.
Next, `O=C(C1CCCC1)N1CC(=O)N2[C@H](CO)[C@H](c3ccc(Br)cc3)[C@H]2C1`: -4.8%; `O=C(CSc1ncn[nH]1)Nc1ccc(Br)cc1Br`: -25.6%.
The result for `C[C@H](CO)N1C[C@H](C)[C@H](CN(C)CC2CCCCC2)OCCCC[C@H](C)Oc2ccc(NS(=O)(=O)c3ccc(F)cc3)cc2C1=O` reads -7.04%; that for `CCS(=O)(=O)N1CC2(CN(C(=O)c3ccc(F)cc3)[C@H](CO)c3c2c2ccc(OC)cc2n3C)C1`, -3.98%.
As for `CO[C@H]1CN(C)C(=O)c2ccc(NS(C)(=O)=O)cc2OC[C@@H](C)N(Cc2ccccc2)C[C@H]1C`, the inhibition is -2.52%.
Next, `COc1ccc(CN(C)C[C@@H]2OCCCC[C@@H](C)Oc3ccc(NC(=O)Nc4ccc(C(F)(F)F)cc4)cc3C(=O)N([C@H](C)CO)C[C@H]2C)cc1`: 53.9% (active).
The result for `C[C@@H]1CN([C@@H](C)CO)C(=O)Cc2cc(NC(=O)CCCCCC(=O)Nc3ccccc3N)ccc2O[C@H]1CN(C)C(=O)Nc1ccc(C(F)(F)F)cc1` reads 8.79%; that for `COc1ccc(-c2ccccc2[C@@H]2[C@@H](C#N)N(C(=O)NC3CCCC3)[C@H]2CO)cc1`, 4.32%.
For `C[C@@H]1CN([C@H](C)CO)C(=O)c2cccc(NS(=O)(=O)c3cn(C)cn3)c2O[C@H]1CN(C)S(=O)(=O)c1ccc(Cl)cc1`, the inhibition is 1.45%.
Next, `CO[C@H]1CN(C)C(=O)c2ccc(NC(=O)NC(C)C)cc2OC[C@H](C)N(Cc2cncnc2)C[C@@H]1C`: -9.44%.
With `COc1ccc(-c2nc3c(s2)CCc2onc(-c4ccc(Br)cc4)c2-3)cc1`, the inhibition was 24.2%.
Next, `Cc1ccc(-c2nc3ccc(Cl)cn3c2Cc2ccccc2)cc1`: -80.4%.
Next, `CCOc1cc2[nH]c(=S)n(Cc3ccc(C(=O)N4CCN(C)CC4)cc3)c(=O)c2cc1OCC`: 67.5% (active); `Cc1csc(NC(=O)c2ccc(-c3ccc(Cl)cc3Cl)o2)n1`: -14%.
Regarding `COc1ccc(/C=C2/SC(=O)N(CCCCCC(=O)Nc3ccccc3C(=O)O)C2=S)cc1`, the inhibition was 55.1% (active).
The result for `C[C@@H]1CN([C@H](C)CO)C(=O)c2cc(NS(=O)(=O)c3cn(C)cn3)ccc2O[C@@H]1CN(C)Cc1ccc(C(=O)Nc2ccccc2N)cc1` reads -4.91%.
The result for `CO[C@@H]1CN(C)C(=O)c2cc(NC(=O)C3CC3)ccc2OC[C@@H](C)N(C(=O)c2ccncc2)C[C@H]1C` reads 2.15%.
